# Measured values as given in PubChem BioAssay (NCATS).
# “And” between values parts separate entries of the source, which are not always exact repeats. Identical values can stand only once. Results filed as inconclusive are left out. A call without a number means that no potency is given here. Values without a mark were called inactive. The source made the active and inactive calls. The call rests on the fitted dose curve; in most records, active means well fitted curve in the direction sought with a large enough effect; inconclusive means small, poorly fitted or top-dose-only effect, or another doubt; inactive means no such curve, though single readings can be large; an effect the other way counts as inactive or inconclusive.
# Assays:
# [1] = target: Cellular tumor antigen p53 (Homo sapiens) (UniProt P04637); test: Primary qHTS for small molecule compounds that upregulate eGFP-tagged delta133p53alpha (in N-terminal) cells. (AID 2060322); details: NCI-H358 eGFP-delta133p53alpha fluorescence, 24 h; activation: stronger effect = higher value; further: nearly all actives have a fitted effect of over 75% in size; further: potency means the concentration at half of the fitted maximal effect;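 on activation: cells pre-induced with doxycycline then dosed without doxycycline; series mostly up to about 56 µM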
# Chain of Cellular tumor antigen p53 (Homo sapiens) (P04637 whole entry, looked up): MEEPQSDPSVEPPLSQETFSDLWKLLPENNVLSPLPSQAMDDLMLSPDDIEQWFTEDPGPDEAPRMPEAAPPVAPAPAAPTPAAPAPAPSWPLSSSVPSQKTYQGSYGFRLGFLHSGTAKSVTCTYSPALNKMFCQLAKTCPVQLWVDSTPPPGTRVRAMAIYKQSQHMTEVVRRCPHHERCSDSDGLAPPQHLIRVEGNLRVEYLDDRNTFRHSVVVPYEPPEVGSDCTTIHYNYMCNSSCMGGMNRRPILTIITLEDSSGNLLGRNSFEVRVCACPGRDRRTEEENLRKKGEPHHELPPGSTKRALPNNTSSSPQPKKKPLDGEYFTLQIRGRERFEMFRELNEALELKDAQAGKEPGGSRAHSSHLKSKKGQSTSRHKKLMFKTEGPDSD
# Summary of the method: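 NCI-H358 cells pre-induced 24 h with 10 ng/ml doxycycline for eGFP-delta133p53alpha, plated dox-free and exposed 24 h at 37C to titrated compounds. Fixed, Hoechst-stained; gated GFP peak intensity by laser scanning cytometry, normalized to DMSO (0%) and 57.5 uM 5-azacytidine (100%).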
# [2] = target: Aldehyde dehydrogenase, mitochondrial (Homo sapiens) (UniProt P05091); test: qHTS for Inhibitors of the Aldehyde Dehydrogenase Family (ALDH2) Primary screen (AID 2061308); further: nearly all actives have a fitted effect of over 55% in size
# [3] = target: Retinaldehyde dehydrogenase 3 (Homo sapiens) (UniProt P47895); test: qHTS for Inhibitors of the Aldehyde Dehydrogenase Family (ALDH1A3) Primary screen (AID 2061315)
# [4] = BET inhibitor-based combinations targeting novel dependencies in MECOM-rearranged (r) AML: SET-2 cell line (AID 2202231); details: SET-2 AML cells viability, CellTiter-Glo luminescence, 48 h; viability: stronger effect = lower value, concentration not given here; further: nearly all actives have a fitted effect of over 35% in size; further: potency means the concentration at half of the fitted maximal effect
# Summary of the method: (§1)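 Here, 11-point titrations of each agent were applied to 500 seeded cells and incubated 48 hr; CellTiter-Glo signal, scaled against DMSO and empty wells, was integrated as AUC, then Z-scored within the individual line.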
# [5] = BET inhibitor-based combinations targeting novel dependencies in MECOM-rearranged (r) AML: OCI-AML3 cell line (AID 2202232); details: Potency: OCI-AML3 viability; further: nearly all actives have a fitted effect of over 35% in size; further: potency means the concentration at half of the fitted maximal effect
# Summary of the method: as §1
# [6] = BET inhibitor-based combinations targeting novel dependencies in MECOM-rearranged (r) AML: MV-4-11 cell line (AID 2202233); further: nearly all actives have a fitted effect of over 45% in size; further: potency means the concentration at half of the fitted maximal effect
# Summary of the method: (§2)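 Normalized to DMSO and empty-well controls, the luminescence data from CellTiter-Glo after 48 hr drug exposure were fitted across 11 concentrations. Reported metrics are area under the dose-response curve and its Z-transformed form.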
# [7] = BET inhibitor-based combinations targeting novel dependencies in MECOM-rearranged (r) AML: UCSD-AML1 cell line (AID 2202235); further: series mostly up to about 46 µM; nearly all actives have a fitted effect of over 40% in size
# Summary of the method: as §2
# [8] = BET inhibitor-based combinations targeting novel dependencies in MECOM-rearranged (r) AML: AML-194 cell line (AID 2202237; further: nearly all actives have a fitted effect of over 40% in size; further: potency means the concentration at half of the fitted maximal effect)
# Summary of the method: as §1
# [9] = BET inhibitor-based combinations targeting novel dependencies in MECOM-rearranged (r) AML: AML-191 cell line (AID 2202236; further: nearly all actives have a fitted effect of over 35% in size; further: potency means the concentration at half of the fitted maximal effect)
# Summary of the method: as §1
# [10] = BET inhibitor-based combinations targeting novel dependencies in MECOM-rearranged (r) AML: HNT-34 cell line (AID 2202234); further: nearly all actives have a fitted effect of over 35% in size; further: potency means the concentration at half of the fitted maximal effect
# Summary of the method: as §2
compound,measurement,setting,value
C[C@H]1O[C@@H](O[C@H]2[C@@H](O)C[C@H](O[C@H]3[C@@H](O)C[C@H](O[C@H]4CC[C@@]5(C)[C@H](CC[C@@H]6[C@@H]5CC[C@]5(C)[C@@H](C7=CC(=O)OC7)CC[C@]65O)C4)O[C@@H]3C)O[C@@H]2C)C[C@H](O)[C@@H]1O,activation,[1],5.34%
same,Potency,[2],inactive
same,Potency,[3],inactive
CC12CCC3C(CCC4(O)CC(O)CCC34C=O)C1(O)CCC2C1=CC(=O)OC1 (stereo not drawn),Potency,[1],10700 nM (active)
same,Potency,[2],inactive
same,Potency,[3],inactive
C[C@H]1O[C@@H](n2cnc3c(N)ncnc32)C[C@@H]1O,activation,[1],15%
same,Potency,[2],inactive
same,Potency,[3],inactive
CC1=CC(=O)[C@@H](O)[C@@]2(C)C1C[C@H]1OC(=O)[C@H](O)[C@@]3(O)[C@@H](C)[C@@H](O)[C@H](O)C2[C@@]13C (stereo partly drawn),Potency,[1],14800 nM (active)
same,Potency,[2],inactive
same,Potency,[3],inactive
C=C(C)C(=O)O[C@H]1[C@@H]2[C@H](C)C(=O)O[C@@H]2C[C@@H](C)[C@@H]2C=CC(=O)[C@]21C,Potency,[1],13200 nM (active)
same,Potency,[2],inactive
same,Potency,[3],inactive
CC(N[C@H]1C[C@H]1c1ccccc1)c1ccc2c(c1)OCCO2 (stereo partly drawn),activation,[1],-13.9% and -18.6%
same,Potency,[2],inactive
same,Potency,[3],inactive
CC(C)=C1CC[C@]23CO[C@H](C2)[C@@](O)(C(=O)O)CCC13 (stereo partly drawn),activation,[1],-4.58%
same,Potency,[2],inactive
same,Potency,[3],inactive
CN1CCc2cc3c(cc2C1C1OC(=O)c2c1ccc1c2OCO1)OCO3 (stereo not drawn),activation,[1],-26%
same,Potency,[2],inactive
same,Potency,[3],inactive
CCC1CN2CCc3cc(OC)c(OC)cc3C2CC1CC1=NCCc2cc(O)c(OC)cc21 (stereo not drawn),activation,[1],23.2%
same,Potency,[2],inactive
same,Potency,[3],inactive
C[C@]12CC[C@@H](O)C[C@H]1CC[C@@H]1[C@@H]2CC[C@]2(C)C(=O)CC[C@@H]12,activation,[1],3.67%
same,Potency,[2],inactive
same,Potency,[3],inactive
CN1CCC2=C(C1)c1ccccc1Cc1ccccc12,activation,[1],16.2%
same,Potency,[2],inactive
same,Potency,[3],inactive
C/C1=C/[C@@H](C)C/C=C/[C@H]2[C@@H]3O[C@]3(C)[C@@H](C)[C@H]3[C@H](Cc4c[nH]c5ccccc45)NC(=O)[C@]32C(=O)/C=C\C(=O)[C@@H]1O,Potency,[1],11700 nM (active)
same,Potency,[2],inactive
same,Potency,[3],inactive
CC(=O)OC[C@]12C[C@H](OC(C)=O)C(C)=C[C@H]1O[C@@H]1[C@H](O)[C@@H](O)[C@@]2(C)[C@]12CO2,Potency,[1],467 nM (active)
same,Potency,[2],inactive
same,Potency,[3],inactive
CCCCCCC1C(=O)O[C@H](C)[C@H](NC(=O)c2cccc(NC=O)c2O)C(=O)O[C@@H](C)[C@@H]1OC(=O)CC(C)C (stereo partly drawn),activation,[1],-5.67%
same,Potency,[2],inactive
same,Potency,[3],inactive
CC(C)OC(=O)c1ccnc2cc(C(OCCN3CCCCC3)c3ccccc3Cl)sc12 (stereo not drawn),activation,[1],-11.2%
same,Potency,[3],inactive
COc1cc(C)[nH]c(=O)c1CNC(=O)c1c(C)n([C@H](C)C2CCOCC2)c2ccccc12,activation,[1],-8.11%
same,Potency,[2],inactive
same,Potency,[3],inactive
same,viability,[4],113%
same,Potency,[5],inactive
same,Potency,[6],inactive
same,Potency,[7],inactive
same,Potency,[8],inactive
CNC(=O)c1ccc(N2C(=S)N(c3ccc(C#N)c(C(F)(F)F)c3)C(=O)C23CCC3)cc1F,activation,[1],38.4% and -8.11%
same,Potency,[2],inactive
same,Potency,[3],inactive
same,viability,[4],101%
same,Potency,[9],inactive
same,Potency,[8],inactive
COC(=O)C1(C)CCC(O)C2(C)c3c(O)cc(C(C)C)cc3C(O)C(OC(C)=O)C12 (stereo not drawn),activation,[1],-9.16%
same,Potency,[2],inactive
same,Potency,[3],inactive
Cc1ccccc1-n1c(Cn2cnc3c(N)ncnc32)nc2cccc(C)c2c1=O,activation,[1],46.4% and -16.1%
same,Potency,[2],inactive
same,Potency,[3],inactive
same,viability,[4],110%
same,Potency,[5],2950 nM (active)
same,Potency,[10],inactive
same,Potency,[7],inactive
same,Potency,[9],inactive
same,Potency,[8],inactive
C/C=C(/C)C(=O)O[C@H]1C(C)=C2[C@H]([C@@H]1OC(=O)CCCCCCC)[C@@](C)(OC(C)=O)C[C@H](OC(=O)CCC)[C@@]1(O)[C@H]2OC(=O)[C@@]1(C)O,Potency,[1],33800 nM (active)
same,Potency,[2],inactive
same,Potency,[3],inactive
same,Potency,[4],263 nM (active)
same,Potency,[5],662 nM (active)
same,Potency,[6],166 nM (active)
same,Potency,[10],52.5 nM (active)
same,Potency,[9],417 nM (active)
same,Potency,[8],2090 nM (active)
C[C@]12CC[C@H](OC3OC(CO)C(O)C(O)C3OC3OC(CO)C(O)C(O)C3O)C[C@@H]1CC[C@@H]1C2CC[C@]2(C)[C@@H](C3=CC(=O)OC3)CC[C@]12O (stereo partly drawn),activation,[1],13.4%
same,Potency,[2],inactive
same,Potency,[3],inactive
C=C1CC[C@H]2[C@@H](/C=C(\C)C(=O)[C@@]3(OC(C)=O)C[C@H](C)[C@H](OC(=O)c4ccccc4)[C@@H]3[C@H]1OC(C)=O)C2(C)C,activation,[1],-11.5%
same,Potency,[2],inactive
same,Potency,[3],inactive
C[C@@]12C[C@@H](c3ccoc3)OC(=O)C1CC[C@]1(C)[C@H]2[C@H]2C=C[C@]1(O)C(=O)O2 (stereo partly drawn),activation,[1],-2.29%
same,Potency,[2],inactive
same,Potency,[3],inactive
